D1 antagonist: human D1 dopamine receptor antagonism | P21728 | hit rate 3.2% among 360,000 | HEK293 TREx D1 cells, calcium flux, dopamine EC80; hits give low values | activity change, negative = inhibition, % at 10 µM; in the data active means activity change below about -30%
Target sequence (P21728 whole entry, looked up): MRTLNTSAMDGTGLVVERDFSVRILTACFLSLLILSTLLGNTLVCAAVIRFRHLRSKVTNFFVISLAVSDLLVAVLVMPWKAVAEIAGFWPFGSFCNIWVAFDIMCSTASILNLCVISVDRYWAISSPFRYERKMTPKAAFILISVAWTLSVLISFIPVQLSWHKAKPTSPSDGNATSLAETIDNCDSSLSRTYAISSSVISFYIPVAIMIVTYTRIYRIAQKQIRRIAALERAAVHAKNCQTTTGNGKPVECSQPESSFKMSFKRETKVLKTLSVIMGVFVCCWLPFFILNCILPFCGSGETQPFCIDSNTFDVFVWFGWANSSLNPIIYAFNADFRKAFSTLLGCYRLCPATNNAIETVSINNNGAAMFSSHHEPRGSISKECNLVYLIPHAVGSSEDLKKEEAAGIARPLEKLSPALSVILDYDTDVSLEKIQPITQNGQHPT
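Allosteric or orthosteric antagonism assessed as attenuation of the calcium response to EC80 dopamine, added 180 s after compound, in induced HEK293 Trex D1 cells loaded with no-wash calcium dye.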
TRHR agonist: activates the human TRH receptor; TRHR cells, calcium flux fluo-8, FDSS agonist mode; activation, % at 2 µM; hit rate 0.18% among 360,000
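In this calcium-flux screen, cells bearing human TRHR are dye-loaded with fluo-8, baselined for 10 cycles, then exposed to library compounds; positive kinetic calcium responses during the agonist phase mark hits, with TRH as control.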
TRHR PAM: TRH receptor (human) allosteric enhancement; TRHR cells, fluo-8 calcium fluorescence, EC20 TRH enhancement; P34981; hit rate 0.66% among 360,000; enhancement, % at 2 µM; in the data active means enhancement above about 30%
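TRHR-expressing cells loaded with fluo-8 calcium dye were read kinetically (ex 480/em 530) during compound addition, then stimulated with an EC20 of TRH (10 nM final). Enhancement of the Gq-mediated intracellular calcium response was scored.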
D1 agonist: activates the human D1 dopamine receptor; P21728; HEK293 T-REx D1 cells, calcium flux, agonist mode; activation, % at 2 µM; hit rate 1% among 360,000; AID 504660
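Agonism was scored from calcium flux recorded over 180 s (1 read/s) after pintool compound addition, following a 10-cycle baseline. Cells were inducible force-coupled HEK293 TREx D1, plated overnight at 30 C and loaded with no-wash calcium dye.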
D1 potentiator: enhances dopamine response at the human D1 receptor | potentiation, % at 10 µM | AID 504651 | HEK293 TREx D1 cells, calcium flux, dopamine EC20 potentiation | P21728 | hit rate 0.036% among 360,000; in the data active means potentiation above about 30%
A number is an active result; – = inactive; · = no result given. Sampled rows, rich in hits. Any-hit rate of the full collection: about 4.7%. Unless noted, no stated cut-off is given here; in the data, active means activation above about 30%; inactive means the rest.

SMILES	D1 antagonist	TRHR agonist	TRHR PAM	D1 agonist	D1 potentiator
N#Cc1ccc(-c2cccs2)nc1SCc1ccc(Cl)cc1Cl	–	–	–	–	–
COc1cccc(CNC(=O)CNS(=O)(=O)c2ccc3nc(C)sc3c2)c1	–	–	–	–	–
O=C(COC(=O)Cc1c[nH]c2ccccc12)Nc1ccccc1	-34	–	–	–	–
O=C(NCCc1ccccc1Cl)c1cc2ccccn2n1	–	–	–	–	–
O=C(c1cccc(NS(=O)(=O)c2ccc(F)cc2)c1)N1CCN(c2ccccc2)CC1	-42.3	–	–	–	–
COc1ccccc1C(=O)NCCC(=O)NCCc1ccccc1	-77.5	–	–	–	–
COc1ccccc1CNc1nc2c(S(=O)(=O)c3ccc(C)c(C)c3)nnn2c2ccc(Cl)cc12	–	–	–	–	–
CC1=C(C(=O)Nc2ccc(Cl)cc2)C(c2cccs2)n2nc(SCc3cccc(Cl)c3)nc2N1 (configuration not stated)	–	–	–	–	–
Cc1cccc(C)c1OCC(=O)N=Nc1c(O)[nH]c2ccc(Br)cc12	–	–	–	–	–
Cc1noc(C)c1COC(=O)c1ccccc1Sc1ccccc1C#N	-38	–	–	–	–
CC(=O)c1ccc(NC(=O)Nc2ccc(Br)cc2C)cc1	-35	–	–	–	–
c1ccc2c(CNc3ccc(CNc4ncn[nH]4)cc3)cccc2c1	-46	–	–	–	–
Cc1ccc(CS/C(Nc2ccccc2C)=C(\C#N)C(=O)NCc2ccco2)c(C)c1	–	–	–	30.2	–
CCCCCCNC(=O)c1cn(CC)c2cc(N3CCN(C)CC3)c(F)cc2c1=O	-50	–	–	87	–
Cc1cccc(Nc2ncnc3onc(-c4cccc(Cl)c4)c23)c1C	–	–	–	–	–
O=C(COc1ccc(C(=O)c2ccccc2)cc1)NC1CCCCC1	-31	–	–	–	–
CCOC(=O)c1ccc(N2NC(=O)/C(=C/c3ccc(OC(=O)c4ccco4)c(OC)c3)C2=O)cc1	–	–	–	–	–
Cc1cccc(CSc2nc(=O)c3c(n2C)NC(=O)CC3c2cccc(O)c2)c1 (configuration not stated)	–	–	–	–	–
CCCNC(=S)N1CCN(c2nc(-c3ccc(C)cc3)cs2)CC1	-35.0	–	–	–	–
CCOc1ccc(-c2nc(CSCC(=O)NCc3ccc(C)cc3)c(C)o2)cc1	–	–	–	–	–
CC(=O)Nc1cc(C(N)=O)c(Cl)cc1Cl	-31.3	–	–	–	–
COc1ccc2oc(=O)c(C(=O)N3CCN(c4ccc(C)cc4)CC3)cc2c1	–	–	–	–	–
Cc1cnc(NC(=O)c2ccc3c(c2)C(=O)N(Cc2cccnc2)C3=O)s1	-32.9	–	–	–	–
Cc1ccc(/C=C2\Oc3c(ccc(O)c3CN3CCN(CCO)CC3)C2=O)cc1	–	–	–	32	–
COc1ccc(C(=O)Nc2ccc3nc(SCC(=O)N(C)c4ccccc4)sc3c2)cc1	–	–	–	32	–
SMILES	D1 antagonist	TRHR agonist	TRHR PAM	D1 agonist	D1 potentiator
CCC(C(=O)O/N=C(\N)c1ccccc1)c1ccccc1 (configuration not stated)	–	–	–	–	–
Cc1oc(-c2cccc(Cl)c2)nc1CN1CCCC(C(=O)NCc2ccco2)C1 (configuration not stated)	-41	–	–	–	–
Cc1ccc(C(=O)c2oc3ccccc3c2NC(=O)Cc2coc3c(C)c(C)ccc23)cc1	–	–	–	–	–
O=C(O)c1ccc(CSc2nnc(SCc3ccccc3)s2)cc1	-47.2	–	–	–	–
COc1ccc(C(=O)Oc2cccnc2)cc1	-31.5	–	–	–	–
COc1cc(/C(C)=N/Nc2ccc(C(=O)O)cc2)cc(OC)c1OC	–	–	–	–	–
CC(C)(C)c1ccc(C(=O)NCCc2csc3nc(-c4ccccc4F)nn23)cc1	–	–	–	–	–
CCN(Cc1ccccc1)S(=O)(=O)c1ccc(S(=O)(=O)N(Cc2cccc(OC)c2)CC2CCCO2)cc1 (configuration not stated)	–	–	–	31.4	–
COc1ccc(S(=O)(=O)n2cccc2)c(OC)c1	–	–	32	–	–
Cc1nn(-c2ccccc2)c(Cl)c1/C=N/Nc1ccc(S(=O)(=O)Nc2ccccc2C(=O)O)cc1[N+](=O)[O-]	-32	–	–	–	–
CC1=C(C(=O)Nc2ccc(C)cc2C)C(c2ccc(C(=O)O)cc2)n2nc(SCc3ccccc3)nc2N1 (configuration not stated)	-59	–	–	–	–
Cc1ccc(C)c(Nc2ncnc3onc(C)c23)c1	–	–	–	–	–
COC(=O)c1cc(-c2ccc(S(=O)(=O)N3CCCC(C)C3)cc2)c(C(F)(F)F)s1 (configuration not stated)	-41	–	–	–	–
Cc1ccc(-c2cc(C(=O)Nc3cc(C)ccc3O)no2)cc1	–	–	–	–	–
N#Cc1cccc(NC(=O)c2ccc3c(c2)N(Cc2cccc(Cl)c2)C(=O)c2ccccc2S3(=O)=O)c1	–	–	31	–	–
Cc1ccccc1NS(=O)(=O)c1ccc(C(=O)N2CCC2)cc1	-63	–	–	–	–
Cc1cccc(N2CCN(C(=O)c3cccc(-n4c(C)nc5cccnc54)c3)CC2)c1C	–	–	–	–	–
COc1cccc(-c2ccc3ncnc(NCc4cccc(F)c4)c3c2)c1	–	–	–	–	–
O=C(Nc1cc(Cl)cc(Cl)c1)c1coc(=O)c(Br)c1	-46	–	–	37	–
CC(C)c1ccc(CNc2nc(-c3ccco3)nn2S(=O)(=O)c2ccccc2)cc1	–	–	–	–	–
CC(C(=O)N1CCOCC1)c1ccccc1 (configuration not stated)	–	–	–	–	–
Cc1ccc(S(=O)(=O)N2CCCCC2)cc1	–	–	–	–	–
c1ccc(-c2nc(N3CCNCC3)nc3ccccc23)cc1	–	–	–	34	–
CCOc1ccc(CNC(=O)c2ccc(NC(=O)N3CCSc4ncccc43)cc2)cc1OC	–	–	–	–	–
COc1ccccc1-c1noc2ncnc(Nc3ccccc3C)c12	–	–	–	–	–

Compound activity: PubChem, National Center for Advancing Translational Sciences (NCATS)
